PI5P4Ka inh – PI5P4K alpha (human) kinase inhibition | P48426 | PI5P4Kalpha enzyme, ADP-Glo luminescence, 60 min; active compounds read low | max response, % | hit rate 1.2% among 330,000 | AID 652105; active means max response of -50% or lower; inconclusive means between -30% and -50%; inactive means -30% or higher; further: value at the top dose of about 77 µM; on the % scale 0 is the no-effect control and ±100 the full control effect
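Controls without substrate or without enzyme flank wells where PI5P4Kalpha converts substrate using 5 microM ATP (final). Incubation lasts 60 minutes at room temperature; ADP formed is read by ADP-Glo luminescence.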
HP1b chromo inh – inhibitors of HP1-beta chromodomain binding to methylated histone tails | P83916 | AlphaScreen HP1-beta / biotin-H3K9me3 peptide binding | Potency, µM (doses to about 114 µM), inactives show at the top dose activity change, negative = inhibition, usual class: inhibitors | hit rate 0.56% among 390,000; further: potency means the concentration at half of the fitted maximal effect; nearly all actives have a fitted effect of over 70% in size
Target sequence (P83916 whole entry, looked up): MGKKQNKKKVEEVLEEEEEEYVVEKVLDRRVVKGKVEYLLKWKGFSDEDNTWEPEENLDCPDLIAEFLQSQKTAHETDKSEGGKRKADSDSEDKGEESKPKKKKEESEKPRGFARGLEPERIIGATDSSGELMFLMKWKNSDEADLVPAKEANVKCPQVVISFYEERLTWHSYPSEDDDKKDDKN
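HP1-beta protein (50 nM final) preincubated 30 min at room temperature with biotinylated H3(1-18)K9me3 peptide (50 nM) in PBS pH 7.4, 0.01% Tween-20, then compound added for 30 min. AlphaScreen streptavidin donor/nickel chelate acceptor beads (10 ug/mL final), 30 min dark, luminescence read.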
G9a block – blocks human histone lysine methyltransferase G9a. Potency, µM (highest dose often 102 µM), for the others: at the highest dose activity, negative = inhibition, actives largely listed as inhibitors. G9a H3K9 monomethylation, AlphaScreen, 2 h. AID 504332. Q96KQ7. hit rate 8.8% among 350,000; further: potency means the concentration at half of the fitted maximal effect; on the % scale 0 is the no-effect control and ±100 the full control effect; nearly all actives have a fitted effect of over 75% in size
Target sequence (Q96KQ7 913-1193 limits assumed): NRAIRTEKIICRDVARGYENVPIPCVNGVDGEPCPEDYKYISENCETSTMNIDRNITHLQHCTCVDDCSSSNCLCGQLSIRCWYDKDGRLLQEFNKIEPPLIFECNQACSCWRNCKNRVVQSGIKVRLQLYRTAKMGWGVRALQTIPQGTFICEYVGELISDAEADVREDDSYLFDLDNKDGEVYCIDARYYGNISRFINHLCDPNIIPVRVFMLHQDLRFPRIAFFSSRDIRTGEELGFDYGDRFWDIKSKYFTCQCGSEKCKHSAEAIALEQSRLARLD
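G9a (20 nM) was preincubated 15 min with compound, then reacted 2 h at room temperature with 500 nM biotin-H3K9 peptide and 20 µM SAM. Monomethyl-H3K9 detected by AlphaScreen using anti-H3K9me1 antibody.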
PLK1 PBD block – blocks phosphopeptide binding to human PLK1 polo-box domain; P53350; Plk1 PBD binding of FITC phosphopeptide, fluorescence polarization; Potency, µM, for the others: max response, negative = inhibition, most hits filed as inhibitors; hit rate 2.8% among 360,000; further: potency means the concentration at half of the fitted maximal effect; series mostly up to about 57 µM; on the % scale 0 is the no-effect control and ±100 the full control effect; nearly all actives have a fitted effect of over 65% in size
BAZ2B inh – inhibitors of human BAZ2B bromodomain; Q9UIF8; AlphaScreen BAZ2B-H3K14Ac peptide displacement; Potency, µM (doses to about 114 µM), inactives show at the highest dose activity change, negative = inhibition, actives largely listed as inhibitors; hit rate 4.4% among 360,000; further: potency means the concentration at half of the fitted maximal effect; on the % scale 0 is the no-effect control and ±100 the full control effect; nearly all actives have a fitted effect of over 60% in size
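Inhibition is scored as reduced AlphaScreen emission. The BAZ2B/b-H3(5-23)K14Ac complex (50 nM each) in PBS pH 7.4, 0.01% Tween-20 meets compound (up to 110 uM) for 30 min at RT before bead addition.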
JMJD2A Tudor – JMJD2A Tudor domain (human) inhibition; AlphaScreen JMJD2A-Tudor / H3K4me3 peptide binding; Potency, µM (titrated, usually from 114 µM), inactives show at the top dose activity change, negative = inhibition, most hits filed as inhibitors; hit rate 4.4% among 390,000; further: potency means the concentration at half of the fitted maximal effect; on the % scale 0 is the no-effect control and ±100 the full control effect; nearly all actives have a fitted effect of over 50% in size
* marks the source's active call; other numbers are inactive results; ! = repeats disagree; [ ] = dose if it differs, or a comment. The list is not random: actives were taken first. Their share in the collection is about 12%. Unless noted, the call rests on the fitted dose curve; in most records, active means well fitted curve in the direction sought with a large enough effect; inconclusive means small, poorly fitted or top-dose-only effect, or another doubt; inactive means no such curve, though single readings can be large; an effect the other way counts as inactive or inconclusive.

How did COc1ccc(Cl)cc1NC(=O)CN1C(=O)NC(Cc2c[nH]c3ccccc23)C1=O (configuration not stated) do in these assays?
PI5P4Ka inh: 37; HP1b chromo inh: -10%; PLK1 PBD block: 17%; JMJD2A Tudor: -26%

How did Cc1cccc(N2CCN(C3=NC(=O)/C(=C\c4cn[nH]c4-c4ccccc4)S3)CC2)c1 do in these assays?
PI5P4Ka inh: -29; HP1b chromo inh: 23%; G9a block: 12%[59 µM]; PLK1 PBD block: 4%; BAZ2B inh: -2%; JMJD2A Tudor: -4%

How did CCn1cc(C(=O)N2CCN(c3cccc(C)c3)C(C)C2)c(=O)c2cc(S(=O)(=O)N3CCOCC3)ccc21 (configuration not stated) do in these assays?
HP1b chromo inh: 26%; G9a block: 3%[59 µM]; JMJD2A Tudor: -6%

What do the screens show for `Cc1ccc(N(CC(=O)Nc2ccccc2-c2ccccc2)S(=O)(=O)c2ccccc2)c(C)c1`?
PI5P4Ka inh: 8; HP1b chromo inh: 8%; G9a block: 8.9µM*; PLK1 PBD block: -21%; BAZ2B inh: -27%; JMJD2A Tudor: -14%

What do the screens show for `Cc1cccc(Nc2nnc(SCC(=O)c3ccc(Br)s3)s2)c1C`?
PI5P4Ka inh: -10; HP1b chromo inh: 26%; G9a block: 4.5µM*; PLK1 PBD block: -27%; BAZ2B inh: -36%; JMJD2A Tudor: -13%

What do the screens show for `COc1cc(OC)c(N(C)C(=O)c2sc3nc4n(c(=O)c3c2C)CCCCC4)cc1Cl`?
HP1b chromo inh: 20%; G9a block: 14µM*; BAZ2B inh: 50µM*; JMJD2A Tudor: inconclusive

How did CCOC(=O)C1CCCN(Cc2sccc2C)C1 (configuration not stated) do in these assays?
HP1b chromo inh: inconclusive; G9a block: 22µM*; PLK1 PBD block: -4%; BAZ2B inh: 50µM*; JMJD2A Tudor: 2.8µM*

How did Cc1cc(C(=O)Nc2cccc3cccnc23)ccc1[N+](=O)[O-] do in these assays?
PI5P4Ka inh: -8; HP1b chromo inh: 24%; PLK1 PBD block: 0%; BAZ2B inh: -15%; JMJD2A Tudor: -8%

Results for CCN1C(=O)C(C(=O)c2ccccc2)SC1=S (configuration not stated) ?
PI5P4Ka inh: -2; HP1b chromo inh: -37%; G9a block: 22µM*; PLK1 PBD block: inconclusive; BAZ2B inh: 56µM*; JMJD2A Tudor: 56µM*

Results for Cc1c(NC(=S)NC(=O)c2sc3ccccc3c2Cl)cccc1C(=O)O ?
PI5P4Ka inh: -19; HP1b chromo inh: -7%; G9a block: 4.5µM*; PLK1 PBD block: -24%; BAZ2B inh: 50µM*; JMJD2A Tudor: inconclusive

What do the screens show for `O=C1N(Cc2cccc(Cl)c2)C[C@@H]2C[C@@H](c3cccc4cccnc34)N3CCC[C@@]123`?
PI5P4Ka inh: -2; HP1b chromo inh: 21%; PLK1 PBD block: -3%; BAZ2B inh: 0%; JMJD2A Tudor: -22%

What do the screens show for `CCN(CC)CCNC(=O)c1cc2ccccc2nc1Cl`?
PI5P4Ka inh: 0; HP1b chromo inh: -10%; G9a block: inconclusive; PLK1 PBD block: 1%; BAZ2B inh: 79µM*; JMJD2A Tudor: 35µM*

Results for Nc1cc2c(cc1[N+](=O)[O-])OCO2 ?
PI5P4Ka inh: -60*; HP1b chromo inh: -12%; G9a block: 50µM*; PLK1 PBD block: -17%; BAZ2B inh: 56µM*; JMJD2A Tudor: inconclusive

How did Cc1cc(C)cc(Oc2c(C(F)(F)F)oc3c(CN4CCCC(C)C4)c(O)ccc3c2=O)c1 (configuration not stated) do in these assays?
HP1b chromo inh: 33%; G9a block: 0%[59 µM]; BAZ2B inh: 0%; JMJD2A Tudor: -3%

How did CC(=O)c1cccc(NC(=O)c2cc(=O)[nH]c3ccccc23)c1 do in these assays?
PI5P4Ka inh: -13; HP1b chromo inh: 53%; G9a block: 45µM*; PLK1 PBD block: 19µM*; BAZ2B inh: -17%; JMJD2A Tudor: -4%

What do the screens show for `Cc1[nH]n(-c2ccccc2)c(=O)c1C=Nc1ccc(S(=O)(=O)NC(N)=O)cc1`?
PI5P4Ka inh: 5; HP1b chromo inh: 43%; G9a block: inconclusive; PLK1 PBD block: 2%; BAZ2B inh: -22%; JMJD2A Tudor: -2%

Results for COc1ccc(C(=O)N2CCC3(CCN(C)CC3)CC2)cc1 ?
G9a block: 15%[12.7 µM]

How did Nc1ccc(N(CCO)CCO)cc1 do in these assays?
PI5P4Ka inh: -1; HP1b chromo inh: inconclusive; G9a block: 11µM*; PLK1 PBD block: inconclusive; BAZ2B inh: 50µM*; JMJD2A Tudor: 8.9µM*

What do the screens show for `Fc1ccc(Br)cc1C1C=C(c2ccc(Br)s2)Nc2ncnn21` (configuration not stated)?
PI5P4Ka inh: -16; HP1b chromo inh: 19%; G9a block: 10µM*; PLK1 PBD block: -5%; BAZ2B inh: inconclusive; JMJD2A Tudor: inconclusive

What do the screens show for `CCOC(=O)c1[nH]c(C)c(C(=O)NCc2ccccc2Cl)c1C`?
HP1b chromo inh: 43%; G9a block: -12%[59 µM]; BAZ2B inh: -14%; JMJD2A Tudor: -15%

What do the screens show for `CC(NC(=O)C1CCN(CCOc2ccc(Cl)cc2)CC1)c1cccc2ccccc12` (configuration not stated)?
PI5P4Ka inh: 19; PLK1 PBD block: -17%

What do the screens show for `CCOCc1nnc(NC(=O)c2cccc(OC)c2)s1`?
PI5P4Ka inh: 2; HP1b chromo inh: 16%; G9a block: 50µM*; PLK1 PBD block: -26%; BAZ2B inh: inconclusive; JMJD2A Tudor: -5%

What do the screens show for `CSc1ccccc1C(=O)Nc1cc([N+](=O)[O-])ccc1C`?
PI5P4Ka inh: 2; HP1b chromo inh: 15%; G9a block: 10µM*; PLK1 PBD block: 5%; BAZ2B inh: -16%; JMJD2A Tudor: -3%

What do the screens show for `CCOC(=O)C1CCCN(CC(=O)Nc2cc(C)cc(C)c2)C1` (configuration not stated)?
PI5P4Ka inh: 3; HP1b chromo inh: 20%; G9a block: 50µM*; PLK1 PBD block: 2%; BAZ2B inh: -3%; JMJD2A Tudor: -11%

How did CCn1c(CNc2ccc(C(=O)O)cc2)nc2ccccc21 do in these assays?
HP1b chromo inh: 13%; G9a block: 1%[59 µM]; PLK1 PBD block: 1%; BAZ2B inh: -7%; JMJD2A Tudor: -5%

How did O=C1c2ccccc2C(=O)N1CCCCc1cn(C[C@H]2CC[C@H](Cn3cc(CCCCN4C(=O)c5ccccc5C4=O)nn3)O2)nn1 do in these assays?
PI5P4Ka inh: 0; HP1b chromo inh: 30%; PLK1 PBD block: -11%; JMJD2A Tudor: -20%
